Measured values taken from PubChem BioAssay.
For part of these data: Potency and affinity values are given separately. The source made the active and inactive calls.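 How the source made its calls, unless noted: active means primary screen hit whose calcium fluorescence ratio, in both repeats, exceeds the weak agonist control mean by 3 SD; inactive means the rest.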

How the values were obtained:
[1] = test system: TRPC4 beta (transient receptor potential cation channel C4), mouse; experiment: TRPC4 cation channel opening, retest – cell-based, Fluo4 calcium, HEK293 TRPC4beta/mu-opioid, duplicates, 10 µM, confirmation (AID 2426;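 active means fluorescence ratio normalized to control raised more than 50% in primary screen plus both repeat runs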); conditions: Fluo4 calcium fluorescence, at 10 µM; hits give high values
[2] = test system: transient receptor potential cation channel C4 beta (TRPC4), mouse; experiment: TRPC4 cation channel opening, second retest – cell-based, second round, Fluo4, HEK293 TRPC4beta/mu-opioid, 1 µM, confirmation (AID 2461;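 active means primary screen active and over 50% activation in each of two duplicate runs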); conditions: Fluo4 calcium fluorescence, at 1 µM; hits give high values
[3] = test system: TRPC4 (transient receptor potential cation channel C4 beta), mouse; experiment: potentiation of DAMGO EC20 TRPC4 response – cell-based, second round, Fluo-4, HEK293 TRPC4beta/mu-opioid, 1 µM, confirmation (AID 2554;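 active means primary screen hit whose fluorescence ratio, in both repeats, exceeds the weak agonist control mean by 3 SD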); conditions: DAMGO EC20, Fluo-4 calcium flux, at 1 µM; hits give high values
[4] = test system: TRPC4 beta (transient receptor potential cation channel C4), mouse; experiment: potentiation of DAMGO EC20 TRPC4 response – cell-based, Fluo-4, HEK293 TRPC4beta/mu-opioid, confirmation (AID 2555); conditions: DAMGO EC20, Fluo-4 calcium flux, at 10 µM; hits give high values
[5] = target: Short transient receptor potential channel 4 (Mus musculus) (UniProt Q9QUQ5); experiment: blockers of DAMGO-evoked TRPC4 calcium flux – cell-based, Fluo4, HEK293 TRPC4beta/mu-opioid, confirmation (AID 2636;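 active means calcium signal cut by more than 3 SD below the full-agonist control yet still positive, in both repeats and the earlier primary screen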); conditions: at 10 µM; hits give high values
[6] = target: Short transient receptor potential channel 4 (Mus musculus) (UniProt Q9QUQ5); experiment: blockers of DAMGO-evoked TRPC4 calcium flux – cell-based, second round, Fluo4, HEK293 TRPC4beta/mu-opioid, 1 µM, confirmation (AID 2637;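 active means calcium signal ratio cut to more than 3 SD under the fully stimulated control mean yet still positive, in both repeats and the primary screen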;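 on inhibition: percent of integrated ratio relative to wells lacking test compound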); conditions: at 1 µM; hits give high values
[7] = target: Short transient receptor potential channel 4 (Mus musculus) (UniProt Q9QUQ5); experiment: calcium entry via TRPC4 opening agents – cell-based, HEK293 TRPC4/mu-opioid, Fluo-4 calcium, dose response (AID 434937;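 active means primary screen activator hit with a dose response curve and TRPC4 channel activation at any tested dose; inactive means no activation, no dose response, or not a primary hit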)
[8] = target: Short transient receptor potential channel 4 (Mus musculus) (UniProt Q9QUQ5); experiment: potentiation of DAMGO-evoked TRPC4 calcium signal – cell-based, HEK293 TRPC4/mu-opioid, Fluo-4 calcium, EC20 DAMGO, dose response (AID 434941;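 active means earlier screen potentiator hit that boosts the TRPC4 ion channel at some dose, with a dose response; inactive means no potentiation, no dose response, or not a prior hit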;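 further: calcium entry triggered by an EC20 dose of DAMGO at the co-expressed mu-opioid receptor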)
[9] = target: Short transient receptor potential channel 6 (Mus musculus) (UniProt Q61143); experiment: TRPC6 blockade by TRPC4 inhibitor hits – cell-based, HEK293, membrane potential dye, duplicate, selectivity assay for TRPC4 inhibitor project, confirmation (AID 434948;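 active means active in primary screen and both duplicates, each dropping signal beyond three positive-control SD with fluorescence still positive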); conditions: HEK293 TRPC6, membrane potential dye fluorescence, at 10 µM, stimulated with maximal-effect acetylcholine; hits give high values
[10] = target: Short transient receptor potential channel 6 (Mus musculus) (UniProt Q61143); experiment: TRPC6 opening by TRPC4 activator hits – cell-based, HEK293, membrane potential dye, duplicate, selectivity assay for TRPC4 activator project, confirmation (AID 434950;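 active means membrane potential signal rise above negative control mean plus 3 SD in both duplicates, also active in the earlier TRPC4 screen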); conditions: HEK293 TRPC6, membrane potential fluorescence, at 10 µM; activation: hits give high values; outcome: activation
[11] = target: Short transient receptor potential channel 6 (Mus musculus) (UniProt Q61143); experiment: positive modulators of mouse TRPC6 channel – HEK293 cells, membrane potential dye, duplicate, selectivity assay for TRPC4 potentiator project, confirmation (AID 434952;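 active means compound raising the membrane signal above positive-control mean plus 3 SD in both repeats, and a primary screen hit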); conditions: HEK293 TRPC6, membrane potential dye fluorescence, at 10 µM, maximal acetylcholine added after compound; hits give high values
[12] = target: Short transient receptor potential channel 4 (Mus musculus) (UniProt Q9QUQ5); experiment: calcium flux activators in TRPC4/5HT1a cells, counter-screen for TRPC4 activator project, cell-based, second counter screen, HEK293 TRPC4/5HT1a, Fluo-4 (AID 434977;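 active means calcium signal rise above buffer-control mean plus 5 SD in both duplicates, and also a hit in the primary screen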); conditions: Fluo-4 calcium flux, at 10 µM; hits give high values
[13] = serotonin-gated TRPC4 signal block – cell-based, second counter screen, HEK293 TRPC4/5HT1a, Fluo-4, counter-screen for TRPC4 inhibitor project, confirmation (AID 434978;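 active means primary screen active whose calcium signal fell more than 3 SD beyond the full-serotonin control mean in both duplicate plates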;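 on outcome: serotonin given first at submaximal then at maximal dose after compound preincubation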); conditions: Fluo-4 calcium flux, at 10 µM, serotonin added to trigger calcium flux; hits give high values
[14] = test system: TRPC4 (mouse), co-expressed with 5HT1a in HEK293; experiment: enhancement of serotonin-evoked TRPC4 response – cell-based, second counter screen, HEK293 TRPC4/5HT1a, Fluo-4, counter-screen for TRPC4 potentiator project, confirmation (AID 434979;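 active means signal rise over 3 SD above mean of control wells given weak agonist, in both repeats and first screen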); conditions: Fluo-4 calcium flux, at 10 µM, serotonin added at its EC20 dose; hits give high values
[15] = nonspecific calcium rise without TRPC4 – cell-based, HEK293 mu-opioid receptor line, counter-screen for TRPC4 activator project, confirmation (AID 449723;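 active means hit in primary screen, with calcium signal over 5 SD above buffer well mean in both duplicates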;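 further: counter screen cells carry the mu-opioid receptor alone and lack TRPC4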); conditions: HEK293 mu-opioid cells, Fluo-4 calcium fluorescence, at 10 µM; hits give high values
[16] = nonspecific potentiation of DAMGO calcium response – cell-based, HEK293 mu-opioid receptor line, counter-screen for TRPC4 allosteric potentiator project, confirmation (AID 449724;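 active means calcium signal rise more than 3 SD above the low-dose agonist control mean, in both duplicate plates and the primary screen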); conditions: HEK293 mu-opioid receptor cells, Fluo-4 calcium flux, at 10 µM, compound added before EC20 DAMGO stimulus; hits give high values

Chain of Short transient receptor potential channel 4 (Mus musculus) (Q9QUQ5 whole entry, looked up): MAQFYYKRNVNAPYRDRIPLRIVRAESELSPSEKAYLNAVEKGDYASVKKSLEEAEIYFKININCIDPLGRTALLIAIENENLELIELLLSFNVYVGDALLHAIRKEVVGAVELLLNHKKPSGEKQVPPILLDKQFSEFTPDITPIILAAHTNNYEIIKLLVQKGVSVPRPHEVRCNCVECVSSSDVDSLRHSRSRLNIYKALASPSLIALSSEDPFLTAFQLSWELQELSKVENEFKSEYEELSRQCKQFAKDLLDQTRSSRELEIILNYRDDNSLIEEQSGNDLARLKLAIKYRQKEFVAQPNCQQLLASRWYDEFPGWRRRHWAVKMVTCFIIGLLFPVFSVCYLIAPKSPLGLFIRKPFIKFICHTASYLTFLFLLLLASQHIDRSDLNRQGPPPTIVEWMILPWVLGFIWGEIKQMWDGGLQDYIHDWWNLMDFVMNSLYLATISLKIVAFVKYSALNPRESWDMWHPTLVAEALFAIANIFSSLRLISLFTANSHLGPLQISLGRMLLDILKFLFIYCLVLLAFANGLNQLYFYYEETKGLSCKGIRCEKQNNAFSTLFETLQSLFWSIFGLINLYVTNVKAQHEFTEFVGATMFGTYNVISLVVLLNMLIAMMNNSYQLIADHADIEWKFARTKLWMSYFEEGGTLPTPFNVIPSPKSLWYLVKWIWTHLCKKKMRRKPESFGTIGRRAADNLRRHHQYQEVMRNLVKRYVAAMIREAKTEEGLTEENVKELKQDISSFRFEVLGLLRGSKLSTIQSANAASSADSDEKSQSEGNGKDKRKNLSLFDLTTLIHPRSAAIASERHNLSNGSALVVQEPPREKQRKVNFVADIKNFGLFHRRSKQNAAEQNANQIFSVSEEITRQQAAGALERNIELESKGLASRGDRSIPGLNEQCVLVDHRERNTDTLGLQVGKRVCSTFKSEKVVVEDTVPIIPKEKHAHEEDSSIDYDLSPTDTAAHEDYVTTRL
Chain of Short transient receptor potential channel 6 (Mus musculus) (Q61143 whole entry, looked up): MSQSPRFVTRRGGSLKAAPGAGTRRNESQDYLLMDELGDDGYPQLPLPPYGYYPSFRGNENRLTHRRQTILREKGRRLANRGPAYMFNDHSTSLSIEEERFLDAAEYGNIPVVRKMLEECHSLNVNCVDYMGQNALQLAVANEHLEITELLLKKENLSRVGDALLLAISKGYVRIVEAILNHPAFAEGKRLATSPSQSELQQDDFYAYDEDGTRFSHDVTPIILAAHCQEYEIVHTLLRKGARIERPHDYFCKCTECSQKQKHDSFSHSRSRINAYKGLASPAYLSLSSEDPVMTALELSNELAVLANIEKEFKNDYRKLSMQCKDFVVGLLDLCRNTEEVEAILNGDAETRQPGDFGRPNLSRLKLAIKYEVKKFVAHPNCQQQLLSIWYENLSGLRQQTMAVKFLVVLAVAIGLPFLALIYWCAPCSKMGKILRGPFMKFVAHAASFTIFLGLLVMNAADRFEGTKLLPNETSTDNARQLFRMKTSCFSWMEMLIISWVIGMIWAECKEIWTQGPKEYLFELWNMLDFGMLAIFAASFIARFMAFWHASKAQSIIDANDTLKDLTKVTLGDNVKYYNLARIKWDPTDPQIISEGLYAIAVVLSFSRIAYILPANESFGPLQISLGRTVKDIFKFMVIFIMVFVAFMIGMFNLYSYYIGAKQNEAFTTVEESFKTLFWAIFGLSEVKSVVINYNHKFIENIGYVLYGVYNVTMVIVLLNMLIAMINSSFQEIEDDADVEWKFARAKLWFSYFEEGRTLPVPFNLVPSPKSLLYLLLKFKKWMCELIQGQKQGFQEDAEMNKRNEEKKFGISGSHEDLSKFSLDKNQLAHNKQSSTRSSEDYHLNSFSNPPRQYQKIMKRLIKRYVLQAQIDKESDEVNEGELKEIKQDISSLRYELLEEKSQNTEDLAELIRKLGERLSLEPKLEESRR

SMILES	outcome [1]	outcome [2]	outcome [3]	outcome [4]	inhibition [5]	outcome [6]	outcome [7]	outcome [8]	outcome [9]	outcome [10]	outcome [11]	outcome [12]	inhibition [13]	outcome [14]	outcome [15]	outcome [16]	outcome [13]	inhibition [6]	outcome [5]	inhibition [9]
Cc1c(CCOC(=O)c2cccc([N+](=O)[O-])c2)sc[n+]1CC(=O)c1ccccc1	inactive	inactive	inactive	inactive	88% (active)	inactive	inactive	inactive	inactive	inactive	inactive	inactive	28.9% (active)	inactive	inactive	inactive	–	–	–	–
CSCCNCc1cn(-c2ccc(F)cc2F)nc1-c1ccccc1C	inactive	inactive	inactive	inactive	91% (active)	inactive	inactive	inactive	inactive	inactive	inactive	inactive	–	inactive	inactive	inactive	inactive	–	–	–
COc1ccc(NC(=O)c2cccc(N3C(=O)C4CC=C(C)CC4C3=O)c2)c(OC)c1 (stereo not drawn)	inactive	inactive	inactive	inactive	75% (active)	inactive	inactive	inactive	inactive	inactive	inactive	inactive	–	inactive	inactive	inactive	inactive	–	–	–
CN1CCN(c2ccc(NC(=O)c3ccc(-c4ccc(Cl)cc4)o3)cc2)CC1	inactive	inactive	inactive	inactive	85% (active)	–	inactive	inactive	inactive	inactive	inactive	inactive	–	inactive	inactive	inactive	inactive	58% (active)	–	–
O=C(CSc1nnc(-c2ccc(Cl)cc2Cl)n1C1CCCCC1)N1CCCC1	inactive	inactive	inactive	inactive	–	–	inactive	inactive	inactive	inactive	inactive	inactive	–	inactive	inactive	inactive	inactive	48% (active)	inactive	–
CNC(=O)COc1ccc2oc3c(c2c1)CCCC3	inactive	inactive	inactive	inactive	74% (active)	–	inactive	inactive	inactive	inactive	inactive	inactive	31.4% (active)	inactive	inactive	inactive	–	49% (active)	–	–
CN1CCCCc2c1nc1ccccc1c2N (tested in a mixture with another compound)	inactive	inactive	inactive	inactive	95% (active)	–	inactive	inactive	–	inactive	inactive	inactive	12.4% (active)	inactive	inactive	inactive	–	83% (active)	–	27% (active)
O=c1c2ccccc2nc(SCc2ccc([N+](=O)[O-])cc2)n1CCCO	inactive	inactive	inactive	inactive	90% (active)	–	inactive	inactive	inactive	inactive	inactive	inactive	19.5% (active)	inactive	inactive	inactive	–	68% (active)	–	–
Cc1oc(-c2ccc(Cl)cc2)nc1CN1CCC(C(=O)NCc2cccs2)CC1	inactive	inactive	inactive	inactive	79% (active)	inactive	inactive	inactive	inactive	inactive	inactive	inactive	26.7% (active)	inactive	inactive	inactive	–	–	–	–
Cc1ccccc1N(C(=O)c1snc(C(N)=O)c1N)C(C(=O)NC1CCCC1)c1ccco1 (stereo not drawn)	inactive	inactive	inactive	inactive	78% (active)	inactive	inactive	inactive	inactive	inactive	inactive	inactive	37% (active)	inactive	inactive	inactive	–	–	–	–
CC(C)Cc1nc(N2CCOCC2)c(C#N)c2c1CCC2	inactive	inactive	inactive	inactive	76% (active)	–	inactive	inactive	inactive	inactive	inactive	inactive	35.1% (active)	inactive	inactive	inactive	–	50% (active)	–	–
CCCNCc1cc(Br)ccc1OCC(=O)NCCc1ccccc1	inactive	inactive	inactive	inactive	99% (active)	–	inactive	inactive	inactive	inactive	inactive	inactive	–	inactive	inactive	inactive	inactive	52% (active)	–	–
Cc1nc2ccccc2n1CC(O)COc1ccccc1Cl (stereo not drawn)	inactive	inactive	inactive	inactive	72% (active)	–	inactive	inactive	inactive	inactive	inactive	inactive	–	inactive	inactive	inactive	inactive	40% (active)	–	–
COc1ccc(Cn2nnnc2C(c2cc3cc(C)ccc3[nH]c2=O)N2CCN(C)CC2)cc1 (stereo not drawn)	inactive	inactive	inactive	inactive	83% (active)	inactive	inactive	inactive	inactive	inactive	inactive	inactive	–	inactive	inactive	inactive	inactive	–	–	–
COc1cc(C(F)(F)F)nc2c(Br)c(C(C)(C)C)nn12	inactive	inactive	inactive	inactive	92% (active)	–	inactive	inactive	inactive	inactive	inactive	inactive	35.3% (active)	inactive	inactive	inactive	–	65% (active)	–	–
Brc1ccc(N/N=C(/N=Nc2nn[nH]n2)c2ccccc2)cc1	inactive	inactive	inactive	inactive	–	inactive	inactive	inactive	–	inactive	inactive	inactive	30.4% (active)	inactive	inactive	inactive	–	–	inactive	25.5% (active)
COC(=O)c1cccc(NC(=S)Nc2cccc(Cl)c2Cl)c1	inactive	inactive	inactive	inactive	78% (active)	inactive	inactive	inactive	inactive	inactive	inactive	inactive	–	inactive	inactive	inactive	inactive	–	–	–
Cc1ccc(OCC(COCc2ccccc2)NC(C)C)cc1 (stereo not drawn)	inactive	inactive	inactive	inactive	85% (active)	inactive	inactive	inactive	–	inactive	inactive	inactive	42.1% (active)	inactive	inactive	inactive	–	–	–	5% (active)
